Results from PubChem BioAssay (NCI).
The panel holds about 83,000 compounds, 20% with a hit somewhere; the sample as a whole holds those more often.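 96-well plates, one dose, 48 hours. Percent growth reported; active if below 10.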 Active and inactive are the calls of the source.

Assays:
Test in all cases: NCI-60 one-dose screen, 48 h (100 = growth as untreated, 0 = no growth, -100 = all killed)
Details in all cases: 10 µM unless noted
HCT-15 colon = test system: HCT-15 colon
HT29 colon = test system: HT29 colon
SNB-75 CNS = test system: SNB-75 CNS
SNB-19 CNS = test system: SNB-19 CNS
U251 CNS = test system: U251 CNS
PC-3 prostate = test system: PC-3 prostate
SK-MEL-5 melanoma = test system: SK-MEL-5 melanoma
UACC-62 melanoma = test system: UACC-62 melanoma
LOX IMVI melanoma = test system: LOX IMVI melanoma
SK-MEL-28 melanoma = test system: SK-MEL-28 melanoma

Measured: growth

N#Cc1c(-c2ccccc2)cc(-c2ccccc2)n(CCCC(=O)NO)c1=O
inactive: HCT-15 colon 19.1% | HT29 colon 20.9% | SNB-19 CNS 43.5% | U251 CNS 26.8% | PC-3 prostate 35.5% | SK-MEL-28 melanoma 33.4%
active: SNB-75 CNS -23.6% | SK-MEL-5 melanoma -13.6% | UACC-62 melanoma 9.37% | LOX IMVI melanoma 8.85%

O=C(O)c1cn(C2CC2)c2cc(N3CCN(C(=O)N/N=C/c4ccccc4)CC3)c(F)cc2c1=O
inactive: HCT-15 colon 98.4% | HT29 colon 96.9% | SNB-75 CNS 98.9% | SNB-19 CNS 94.7% | U251 CNS 101% | PC-3 prostate 96% | SK-MEL-5 melanoma 94.9% | UACC-62 melanoma 95.3% | LOX IMVI melanoma 80.7% | SK-MEL-28 melanoma 108%

COc1ccc2c(c1)c(-c1ccc(-c3cn(C)c4ccc(OC)cc34)[nH]1)cn2C
inactive: HT29 colon 48% | SNB-75 CNS 17.9% | SNB-19 CNS 27.2% | SK-MEL-5 melanoma 29.6%
active: HCT-15 colon 4.19% | U251 CNS -62.9% | PC-3 prostate -11% | UACC-62 melanoma 5.29% | LOX IMVI melanoma -17.8% | SK-MEL-28 melanoma -20.1%

CC1O[C@@H]2C[C@@](O)([C@H]1O)n1c3ccccc3c3c4c(c5c6ccccc6n2c5c31)C(=O)NC4=O (stereo not given in full)
inactive: HCT-15 colon 62% | HT29 colon 28.6% | SNB-75 CNS 44.8% | SNB-19 CNS 35% | U251 CNS 24.8% | PC-3 prostate 41.2% | SK-MEL-28 melanoma 69.1%
active: SK-MEL-5 melanoma 1.39% | UACC-62 melanoma 9.56% | LOX IMVI melanoma 7.1%

COc1ccc(-c2cc(-c3cc(OC)c(OC)c(OC)c3)c(C#N)c(=O)n2CCCCCC(=O)NO)cc1
inactive: HCT-15 colon 71.7% | HT29 colon 101% | SNB-75 CNS 70.1% | SNB-19 CNS 89.8% | U251 CNS 81.9% | PC-3 prostate 89.4% | SK-MEL-5 melanoma 91.4% | UACC-62 melanoma 93.3% | LOX IMVI melanoma 78.7% | SK-MEL-28 melanoma 109%

O=C(/C=C/C12c3ccccc3C(c3ccccc31)C1C(=O)NC(=O)C12)c1ccccn1 (stereo not given)
active: HCT-15 colon -1.54% | HT29 colon 0.981% | SNB-19 CNS 1.14% | U251 CNS -28.9% | SK-MEL-5 melanoma 3.65% | UACC-62 melanoma -48.4% | LOX IMVI melanoma -60.5% | SK-MEL-28 melanoma -33.2%
inactive: SNB-75 CNS 26.5% | PC-3 prostate 16.3%

Cn1cc(-c2nn3cc(-c4ccccc4)nc3s2)c2ccccc21
inactive: HCT-15 colon 44.7% | HT29 colon 44.5% | SNB-75 CNS 39.8% | SNB-19 CNS 73.4% | U251 CNS 77.9% | PC-3 prostate 75.9% | SK-MEL-5 melanoma 65.5% | UACC-62 melanoma 54% | LOX IMVI melanoma 79.4% | SK-MEL-28 melanoma 71.1%

CC(C)CCC[C@@H](C)C1CCC2C3CCC4=C/C(=N/OCCN(C)C)CC[C@]4(C)C3CC[C@@]21C (stereo not given in full)
inactive: HCT-15 colon 98.3% | HT29 colon 78.7% | SNB-75 CNS 80.5% | SNB-19 CNS 86.5% | U251 CNS 79.2% | PC-3 prostate 57.1% | SK-MEL-5 melanoma 99.3% | UACC-62 melanoma 84.9% | LOX IMVI melanoma 57.8% | SK-MEL-28 melanoma 101%

COc1ncc2cc1NS(=O)(=O)c1cccc(c1)C(=O)NCC1=CC=C(S1)c1ncnc3c1SC2=C3C
inactive: SNB-19 CNS 11.5%
active: HCT-15 colon -18.2% | HT29 colon 4.55% | SNB-75 CNS -12.9% | U251 CNS -10.2% | PC-3 prostate -24.8% | SK-MEL-5 melanoma -38.2% | UACC-62 melanoma -46.7% | LOX IMVI melanoma -32.1% | SK-MEL-28 melanoma -62.2%

N#C/C(=C\c1ccc(-c2ccc(Cl)cc2)o1)c1ccc(Cl)cc1
inactive: HCT-15 colon 79.2% | HT29 colon 61.2% | SNB-75 CNS 14% | SNB-19 CNS 62% | U251 CNS 21.6% | PC-3 prostate 74.8% | SK-MEL-5 melanoma 91.4% | UACC-62 melanoma 78.7% | LOX IMVI melanoma 49.2% | SK-MEL-28 melanoma 99.7%

COC(=O)c1nc(-c2ccccc2)oc1S(=O)(=O)N1CCC(C(N)=O)CC1
inactive: HCT-15 colon 42.8% | HT29 colon 32.9% | SNB-75 CNS 93.2% | SNB-19 CNS 93.3% | U251 CNS 88.6% | PC-3 prostate 62.7% | SK-MEL-5 melanoma 81.6% | UACC-62 melanoma 79.6% | LOX IMVI melanoma 63.7% | SK-MEL-28 melanoma 63.4%

COc1cc(-c2cc(-c3ccc(Nc4ncnc5cc(Cl)ccc45)cc3)nc(N3CCN(C)CC3)n2)cc(OC)c1OC
inactive: HCT-15 colon 64.4% | HT29 colon 81.7% | SNB-75 CNS 49.5% | SNB-19 CNS 102% | U251 CNS 106% | PC-3 prostate 82.2% | SK-MEL-5 melanoma 74.5% | UACC-62 melanoma 97% | LOX IMVI melanoma 86.2% | SK-MEL-28 melanoma 86.6%

CCN(C(=O)N1CCN(c2cc3c(cc2F)c(=O)c(C(=O)O)cn3C2CC2)CC1)c1nc(-c2ccc(C)cc2)cs1
inactive: SNB-75 CNS 30.5% | SNB-19 CNS 18.8% | U251 CNS 16.3% | PC-3 prostate 10.8% | SK-MEL-28 melanoma 34.1%
active: HCT-15 colon 8.05% | HT29 colon 3.55% | SK-MEL-5 melanoma -32.8% | UACC-62 melanoma -3.01% | LOX IMVI melanoma 7.36%

CCc1cccc(Sc2cc(C(=O)N3Cc4ccc(OCCN(C)C)cc4C3)ccc2O)c1
inactive: HCT-15 colon 30.7% | HT29 colon 103% | SNB-75 CNS 121% | SNB-19 CNS 71.2% | U251 CNS 54.9% | PC-3 prostate 54.6% | SK-MEL-5 melanoma 26.5% | UACC-62 melanoma 66.5% | LOX IMVI melanoma 46.7% | SK-MEL-28 melanoma 90.8%

CC[C@H](C)[C@H](NC(=O)[C@H](CCCNC(=N)N)NC(=O)[C@H](Cc1c[nH]c2ccccc12)NC(=O)[C@@H](NC(=O)[C@H](CCCCN)NC(=O)[C@H](CCCCN)NC(=O)[C@@H](NC(=O)[C@@H](NC(=O)[C@@H](NC(=O)[C@H](CCCCN)NC(=O)[C@H](Cc1ccccc1)NC(=O)[C@H](CCCCN)NC(=O)[C@H](CCCCN)NC(=O)[C@H](Cc1ccccc1)NC(=O)[C@@H](NC(=O)[C@@H](N)CCCCN)[C@@H](C)CC)[C@@H](C)O)[C@@H](C)CC)[C@@H](C)CC)C(C)C)C(=O)N[C@@H](Cc1ccccc1)C(=O)NCC(=O)N[C@@H](CCCNC(=N)N)C(=O)N[C@@H](Cc1ccccc1)C(N)=O
active: HCT-15 colon -43% | HT29 colon -35.7% | SNB-75 CNS -34% | SNB-19 CNS -35.9% | U251 CNS -44.1% | PC-3 prostate -25.9% | SK-MEL-5 melanoma 3.57% | UACC-62 melanoma -65.7% | LOX IMVI melanoma -11% | SK-MEL-28 melanoma -31.7%

CC(C)[C@@]12C[C@@H](OC(=O)COC(=O)c3ccccc3)[C@@](C)(O1)[C@@H]1CC[C@@H](C)[C@H]1[C@@H]2OC(=O)/C=C/c1ccccc1
inactive: HCT-15 colon 92.5% | HT29 colon 89.9% | SNB-75 CNS 72.6% | SNB-19 CNS 84.5% | U251 CNS 84% | PC-3 prostate 74.2% | SK-MEL-5 melanoma 90.7% | UACC-62 melanoma 83.2% | LOX IMVI melanoma 89.1% | SK-MEL-28 melanoma 107%

CC(C)CN1CC(C(=O)Nc2ccc3c(c2)-c2ccccc2C3)CC1=O (stereo not given)
inactive: HCT-15 colon 49.7% [50 µM] | HT29 colon 87.8% [50 µM] | SNB-75 CNS 45.7% [50 µM] | SNB-19 CNS 72.1% [50 µM] | U251 CNS 72.8% [50 µM] | PC-3 prostate 57.1% [50 µM] | SK-MEL-5 melanoma 69.4% [50 µM] | UACC-62 melanoma 47.3% [50 µM] | LOX IMVI melanoma 75.9% [50 µM] | SK-MEL-28 melanoma 80% [50 µM]

O=C1CCCc2nc3sc4c(=O)n(-c5ccccc5Cl)nnc4c3cc21
inactive: HCT-15 colon 84.3% | HT29 colon 77.5% | SNB-75 CNS 114% | SNB-19 CNS 93% | U251 CNS 88.5% | PC-3 prostate 83.6% | SK-MEL-5 melanoma 87.9% | UACC-62 melanoma 90.6% | LOX IMVI melanoma 102% | SK-MEL-28 melanoma 109%

Clc1ccc(-c2nc(-c3c[nH]c4ncccc34)cs2)cc1
inactive: HCT-15 colon 98.7% [100 µM] | HT29 colon 80.2% [100 µM] | SNB-19 CNS 48.7% [100 µM] | U251 CNS 16.2% [100 µM] | PC-3 prostate 43.9% [100 µM] | SK-MEL-5 melanoma 84.1% [100 µM] | UACC-62 melanoma 71.2% [100 µM] | LOX IMVI melanoma 62.6% [100 µM] | SK-MEL-28 melanoma 94% [100 µM]
active: SNB-75 CNS -11.3% [100 µM]

Cc1c(Cl)cccc1C(=O)Nc1nc2c(s1)CN(C(=O)Nc1cccc(C(F)(F)F)c1)CC2
active: HT29 colon 1.39% | SNB-75 CNS 6.15% | PC-3 prostate 6.43% | SK-MEL-5 melanoma 2.35%
inactive: HCT-15 colon 11.8% | SNB-19 CNS 36.7% | U251 CNS 22.2% | UACC-62 melanoma 27.8% | LOX IMVI melanoma 18.9% | SK-MEL-28 melanoma 44.4%

O=C(CN1CCN(c2cc3c(cc2F)c(=O)c(C(=O)O)cn3C2CC2)CC1)N/N=C/c1ccncc1
inactive: HCT-15 colon 97.5% | HT29 colon 97.8% | SNB-75 CNS 89.1% | SNB-19 CNS 92.8% | U251 CNS 98.8% | PC-3 prostate 91.7% | SK-MEL-5 melanoma 96.9% | UACC-62 melanoma 95.7% | LOX IMVI melanoma 99.8% | SK-MEL-28 melanoma 106%

O=C(CBr)CN1C(=O)c2ccccc2C1=O
inactive: HCT-15 colon 110% | HT29 colon 99.9% | SNB-75 CNS 93.5% | SNB-19 CNS 115% | U251 CNS 101% | PC-3 prostate 102% | SK-MEL-5 melanoma 111% | UACC-62 melanoma 102% | LOX IMVI melanoma 94.7% | SK-MEL-28 melanoma 101%

COc1cc(C2C3=C(COC3=O)N(CCO)c3cc4c(cc32)OCCO4)cc(OC)c1OC (stereo not given)
active: HCT-15 colon 6.81% | HT29 colon -25.4% | SNB-75 CNS -5.04% | SNB-19 CNS 7.63% | U251 CNS 9.63% | SK-MEL-5 melanoma -30.9% | UACC-62 melanoma 6.33%
inactive: PC-3 prostate 14.3% | LOX IMVI melanoma 17.7% | SK-MEL-28 melanoma 42.8%

C#Cc1cccc(Nc2nc3ccc([N+](=O)[O-])cc3nc2Nc2cccc(C#C)c2)c1
active: HCT-15 colon -69.4% | HT29 colon -75.9% | SNB-75 CNS -91.9% | SNB-19 CNS -19.2% | U251 CNS -91.1% | PC-3 prostate -41.9% | SK-MEL-5 melanoma -88.9% | UACC-62 melanoma -39.3% | LOX IMVI melanoma -93.2% | SK-MEL-28 melanoma -69.4%

CCN(CC)CCNC(=O)c1ccc(-c2nc3ccc4[nH]ncc4c3c3c2CCCC3)cc1
inactive: HCT-15 colon 28.3% | HT29 colon 68.3% | SNB-75 CNS 54.2% | SNB-19 CNS 85.4% | U251 CNS 54.9% | PC-3 prostate 57.2% | SK-MEL-5 melanoma 69.8% | UACC-62 melanoma 33.8% | LOX IMVI melanoma 46% | SK-MEL-28 melanoma 73.2%
